Source: PubChem BioAssay (Tox21)
Results filed as inconclusive are left out. Where a call stands in place of a potency, no number is given. The source made the active and inactive calls. The call rests on the fitted dose curve; in most records, active means well fitted curve in the direction sought with a large enough effect in the repeat runs; inconclusive means weak or mixed curves; inactive means no such curve, though single readings can be large; an effect the other way counts as inactive or inconclusive.

Assay: Human pregnane X receptor (PXR) small molecule agonists, qHTS cell viability counter screen (AID 1346977); further: nearly all actives have a fitted effect of over 50% in size
Conditions: PXR-Luc HepG2 viability, CellTiter-Fluor, 24 h; series mostly up to 92.4 µM
Procedure, shortened: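 In each well, the PXR reporter HepG2 line was checked for viability: CellTiter-Fluor reagent added 23hr post-dosing, fluorescence read after 1hr incubation at 37C.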

| SMILES | Potency |
| --- | --- |
| CCCCc1ccc(O)cc1 | inactive |
| C[C@@H]1CN(C2CCC(C#N)(c3ccc(F)cc3)CC2)CC[C@]1(C(=O)O)c1ccccc1 (stereo partly drawn) | inactive |
| COc1cc(OC)nc(Oc2cccc(Oc3nc(OC)cc(OC)n3)c2C(=O)O)n1 | inactive |
| N#CCNCC#N | inactive |
| CCNc1nc(NC(C)C)nc(OC)n1 | inactive |
| Cc1cnc[nH]1 | inactive |
| COc1cc2c(cc1OC)[C@@]13CCN4CC5=CCO[C@H]6CC(=O)N2[C@H]1[C@H]6[C@H]5C[C@H]43 | inactive |
| CCC1(c2ccccc2)C(=O)NC(=O)NC1=O | inactive |
| CC(Oc1ccc(Oc2ncc(C(F)(F)F)cc2Cl)cc1)C(=O)O (stereo not drawn) | inactive |
| CN(N=O)C(N)=O | inactive |
| NC1=NC(=O)C(c2ccccc2)O1 (stereo not drawn) | inactive |
| OC(Cn1cncn1)(c1ccc(F)cc1)c1ccccc1F (stereo not drawn) | inactive |
| ClC(Cl)Br | inactive |
| CCC#N | inactive |

Assay: Caspase-3/7 induction in HepG2 cells by small molecules, qHTS assay (AID 1346978); further: nearly all actives have a fitted effect of over 15% in size
Conditions: HepG2 caspase-3/7 activation, Caspase-Glo luminescence, 17 h; series mostly up to 92.4 µM
Procedure, shortened: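 Caspase-3/7 induction was measured by Caspase-Glo 3/7 luminescence (30 min, room temperature) after a 17 hr compound exposure of wild-type HepG2 cells seeded at 2,000 per well and pre-incubated 5 hr.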

| SMILES | Potency |
| --- | --- |
| CCS(=O)(=O)C(C)(C)S(=O)(=O)CC | inactive |
| O=C(O)c1ccc2[nH]cc(CCCCN3CC=C(c4ccccc4)CC3)c2c1 | inactive |
| O=[N+]([O-])c1cc(Cl)c(Cl)c(Cl)c1 | inactive |
| CCN(Cc1ccc(Cl)nc1)/C(=C/[N+](=O)[O-])NC | inactive |
| C[N+](C)=CCl | inactive |
| CCC(C)(C)c1cc(-n2nc3ccccc3n2)c(O)c(C(C)(C)CC)c1 | inactive |
| OCCSCSCCO | inactive |
| ClCCCN1CCN(c2cccc(Cl)c2)CC1 | inactive |
| C=C(C)CN(CC)c1c([N+](=O)[O-])cc(C(F)(F)F)cc1[N+](=O)[O-] | inactive |
| CC(C)[N+](=O)[O-] | inactive |
| Cc1cccc(C#N)c1 | inactive |
| COC(=O)c1ccccc1S(=O)(=O)NC(=O)N(C)c1nc(C)nc(OC)n1 | inactive |
| CC(C)(C)C(=O)C(Oc1ccc(Cl)cc1)n1cncn1 (stereo not drawn) | inactive |
| CN1C(=S)CN=C(c2ccccc2)c2cc(Cl)ccc21 | inactive |
| O=NN1CCN(N=O)CC1 | inactive |
| O=C(O)c1cccc(Cl)c1 | inactive |
| O=CNC(N1CCN(C(NC=O)C(Cl)(Cl)Cl)CC1)C(Cl)(Cl)Cl (stereo not drawn) | inactive |
| Cc1ncc2n1-c1ccc(Cl)cc1C(c1ccccc1F)=NC2 | inactive |
| CCOC(=O)CP(=O)(OCC)OCC | inactive |

| SMILES | Potency |
| --- | --- |
| COC(=O)C(c1ccccc1)C1CCCCN1 (stereo not drawn) | inactive |
| COC(=O)C(C)Oc1ccc(Oc2ccc(Cl)cc2Cl)cc1 (stereo not drawn) | inactive |
| C[C@H]1CCC[C@H](O)CCCCCc2cc(O)cc(O)c2C(=O)O1 | inactive |
| CC(C)CC(N(C)C)C1(c2ccc(Cl)cc2)CCC1 (stereo not drawn) | inactive |
| CCCCc1ccc(O)cc1 | inactive |
| C[C@@H]1CN(C2CCC(C#N)(c3ccc(F)cc3)CC2)CC[C@]1(C(=O)O)c1ccccc1 (stereo partly drawn) | inactive |
| COc1cc(OC)nc(Oc2cccc(Oc3nc(OC)cc(OC)n3)c2C(=O)O)n1 | inactive |
| N#CCNCC#N | inactive |
| CCNc1nc(NC(C)C)nc(OC)n1 | inactive |
| Cc1cnc[nH]1 | inactive |
| COc1cc2c(cc1OC)[C@@]13CCN4CC5=CCO[C@H]6CC(=O)N2[C@H]1[C@H]6[C@H]5C[C@H]43 | inactive |
| CCC1(c2ccccc2)C(=O)NC(=O)NC1=O | inactive |
| CC(Oc1ccc(Oc2ncc(C(F)(F)F)cc2Cl)cc1)C(=O)O (stereo not drawn) | inactive |
| CN(N=O)C(N)=O | inactive |
| NC1=NC(=O)C(c2ccccc2)O1 (stereo not drawn) | inactive |
| OC(Cn1cncn1)(c1ccc(F)cc1)c1ccccc1F (stereo not drawn) | inactive |
| ClC(Cl)Br | inactive |
| CCC#N | inactive |

Assay: Caspase-3/7 induction in CHO-K1 cells by small molecules, qHTS cell viability counter screen (AID 1346979); further: nearly all actives have a fitted effect of over 35% in size; further: potency means the concentration at half of the fitted maximal effect
Conditions: CellTiter-Fluor fluorescence, 17 h; series mostly up to 92.4 µM
Procedure, shortened: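 Following a 5hr settling period, CHO-K1 cells at 1,500 per well received DMSO-dissolved compounds. Cell viability was quantified 16hr later by CellTiter-Fluor fluorescence, measured after 1hr with reagent at 37C.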

| SMILES | Potency |
| --- | --- |
| CCS(=O)(=O)C(C)(C)S(=O)(=O)CC | inactive |
| O=C(O)c1ccc2[nH]cc(CCCCN3CC=C(c4ccccc4)CC3)c2c1 | inactive |
| O=[N+]([O-])c1cc(Cl)c(Cl)c(Cl)c1 | inactive |
| CCN(Cc1ccc(Cl)nc1)/C(=C/[N+](=O)[O-])NC | inactive |
| C[N+](C)=CCl | inactive |
| CCC(C)(C)c1cc(-n2nc3ccccc3n2)c(O)c(C(C)(C)CC)c1 | inactive |
| OCCSCSCCO | inactive |
| ClCCCN1CCN(c2cccc(Cl)c2)CC1 | inactive |
| C=C(C)CN(CC)c1c([N+](=O)[O-])cc(C(F)(F)F)cc1[N+](=O)[O-] | inactive |
| CC(C)[N+](=O)[O-] | inactive |
| Cc1cccc(C#N)c1 | inactive |
| COC(=O)c1ccccc1S(=O)(=O)NC(=O)N(C)c1nc(C)nc(OC)n1 | inactive |
| CC(C)(C)C(=O)C(Oc1ccc(Cl)cc1)n1cncn1 (stereo not drawn) | inactive |
| CN1C(=S)CN=C(c2ccccc2)c2cc(Cl)ccc21 | inactive |
| O=NN1CCN(N=O)CC1 | inactive |
| O=C(O)c1cccc(Cl)c1 | inactive |
| O=CNC(N1CCN(C(NC=O)C(Cl)(Cl)Cl)CC1)C(Cl)(Cl)Cl (stereo not drawn) | inactive |
| Cc1ncc2n1-c1ccc(Cl)cc1C(c1ccccc1F)=NC2 | inactive |
| CCOC(=O)CP(=O)(OCC)OCC | inactive |

| SMILES | Potency |
| --- | --- |
| COC(=O)C(c1ccccc1)C1CCCCN1 (stereo not drawn) | inactive |
| COC(=O)C(C)Oc1ccc(Oc2ccc(Cl)cc2Cl)cc1 (stereo not drawn) | inactive |
| C[C@H]1CCC[C@H](O)CCCCCc2cc(O)cc(O)c2C(=O)O1 | 61.6 µM (active) |
| CC(C)CC(N(C)C)C1(c2ccc(Cl)cc2)CCC1 (stereo not drawn) | inactive |
| CCCCc1ccc(O)cc1 | inactive |
| C[C@@H]1CN(C2CCC(C#N)(c3ccc(F)cc3)CC2)CC[C@]1(C(=O)O)c1ccccc1 (stereo partly drawn) | inactive |
| COc1cc(OC)nc(Oc2cccc(Oc3nc(OC)cc(OC)n3)c2C(=O)O)n1 | inactive |
| N#CCNCC#N | inactive |
| CCNc1nc(NC(C)C)nc(OC)n1 | inactive |
| Cc1cnc[nH]1 | inactive |
| COc1cc2c(cc1OC)[C@@]13CCN4CC5=CCO[C@H]6CC(=O)N2[C@H]1[C@H]6[C@H]5C[C@H]43 | inactive |
| CCC1(c2ccccc2)C(=O)NC(=O)NC1=O | inactive |
| CC(Oc1ccc(Oc2ncc(C(F)(F)F)cc2Cl)cc1)C(=O)O (stereo not drawn) | inactive |
| CN(N=O)C(N)=O | inactive |
| NC1=NC(=O)C(c2ccccc2)O1 (stereo not drawn) | inactive |
| OC(Cn1cncn1)(c1ccc(F)cc1)c1ccccc1F (stereo not drawn) | inactive |
| ClC(Cl)Br | inactive |
| CCC#N | inactive |
